Assay outcomes: PubChem, National Center for Advancing Translational Sciences (NCATS)
Pol iota inh = blocks human DNA polymerase iota activity; Q9UNA4; Pol iota fluorescent replication assay, 10 min; Potency, µM (highest dose often 115 µM), without a hit: at the top dose activity, negative = inhibition, most hits filed as inhibitors; actives 1% (n = 390,000); further: potency means the concentration at half of the fitted maximal effect
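Fluorescent replication assay read twice, at 0 min and 10 min after adding 50 nM (final) substrate. Enzyme (10 nM) and compounds were first incubated 15 min at room temperature; enzyme-free buffer wells were negative controls.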
ALOX12 inh = inhibitors of human 12S-lipoxygenase ALOX12; P18054; purified 12hLO, xylenol orange hydroperoxide absorbance; Potency, µM (top dose mostly 108 µM), for the others: at the top dose activity change, negative = inhibition, usual class: inhibitors; actives 1.1% (n = 580,000); AID 1671190; further: potency means the concentration at half of the fitted maximal effect; on the % scale 0 is the no-effect control and ±100 the full control effect
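Purified human 12hLO (150 nM final) in 25 mM Hepes, 0.01% Triton X-100, pH 7.0 was preincubated 15 min at room temperature with compound. Then 40 uM arachidonic acid was added, 30 min. Hydroperoxide was read by Fe-XO absorbance ratio 573/405 nm.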
POLK inh = blocks human DNA polymerase kappa activity. Q9UBT6. purified Pol kappa, fluorescent DNA synthesis assay, 10 min. Potency, µM (highest dose often 107 µM), for the others: at the top dose activity, negative = inhibition, actives largely listed as inhibitors. actives 0.53% (n = 400,000); further: potency means the concentration at half of the fitted maximal effect; on the % scale 0 is the no-effect control and ±100 the full control effect
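Here, compound and 10 nM enzyme are combined for 15 min at room temperature; adding 50 nM substrate (final) starts DNA synthesis, tracked by fluorescence at 0 and 10 min against buffer-only wells.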
Pol eta inh = inhibitors of human DNA polymerase eta; Q9Y253; recombinant Pol eta, fluorescent DNA replication assay; Potency, µM (doses to about 114 µM), for inactives: top-dose activity change, negative = inhibition, most hits filed as inhibitors; actives 1.2% (n = 390,000); further: potency means the concentration at half of the fitted maximal effect; on the % scale 0 is the no-effect control and ±100 the full control effect
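Pol eta at 10 nM preincubated with compounds 15 min at room temperature; reaction started with fluorescent substrate (50 nM final) and read kinetically at 0 and 10 min.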
PI5P4K alpha inh = PI5P4K alpha (human) kinase inhibition; P48426; PI5P4Kalpha enzyme, ADP-Glo luminescence, 60 min; active compounds read low; max response, %; actives 1.2% (n = 330,000); AID 652105; active means max response of -50% or lower; inconclusive means between -30% and -50%; inactive means -30% or higher; further: value at the top dose of about 77 µM; on the % scale 0 is the no-effect control and ±100 the full control effect
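qHTS, 1536-well: enzyme/substrate mix, compound by pin tool, 5 microM ATP final; RT 60 min; ADP-Glo reagents 1 (45 min) then 2 (30 min); luminescence.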
Pol beta inh = DNA polymerase beta (human) inhibition. Potency, µM (top dose mostly 114 µM), without a hit: at the top dose activity change, negative = inhibition, usual class: inhibitors. P06746. AID 485314. actives 1.3% (n = 340,000). Pol beta primer extension/strand displacement, fluorescence kinetic; further: potency means the concentration at half of the fitted maximal effect; on the % scale 0 is the no-effect control and ±100 the full control effect
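Enzyme-only controls used 10 nM Pol beta; buffer lacking enzyme served as negative control. Compound preincubated 15 min, then 50 nM substrate added; 0 and 10 min reads at room temperature.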
The depositor's hits bear a star; ? = inconclusive; / = no result given; ! = not active in a repeat; [ ] = dose if it differs, or a comment. Only some compounds are listed: those with a hit (about 2.9% of all), similar ones and a draw of the others. Unless noted, the call rests on the fitted dose curve; in most records, active means well fitted inhibition curve with a large enough effect; inconclusive means small, poorly fitted or top-dose-only effect, or another doubt; inactive means no such curve, though single readings can be large or run the other way.

SMILES	Pol iota inh	ALOX12 inh	POLK inh	Pol eta inh	PI5P4K alpha inh	Pol beta inh
O=C(CN1CCN(C2CCS(=O)(=O)C2)CC1)N1CC=C(c2ccccc2)CC1 (configuration not stated)	/	-7%	/	/	/	/
CCC12CN(C(=O)c3ccccc3)CC(CC)(CN(C(=O)c3ccccc3)C1)C2=O	/	-26%	/	/	/	/
COc1ccc(CN2CC(=O)N(c3ccc(C)c(C)c3)C2=S)cc1OC	-92%	0%	?	-98%	-87*	3%
CCC1CCCN(Cc2nc(N)c3ccccc3n2)C1 (configuration not stated)	/	12%	/	/	/	/
O=C1NC(=Nc2ccccc2)S/C1=C/c1cccs1	?	-23%	-2%	6%	-12	32µM*
C/C(CC(=O)N1CCCC1)=N\NC(=O)c1cc2ccccc2cc1O	79µM*	-21%	?	-8%	?	-74%
Cc1nn(-c2ccccc2)c(Cl)c1/C=C1/C(=N)N2N=C(C(C)C)SC2=NC1=O	165%	-2%	-9%	-25%	2	1%
FC(F)(F)c1cc(-c2ccco2)nc(NCc2cccs2)n1	8%	?	-10%	?	?	1%
O=C(CSc1nnc(-c2cccnc2)n1-c1ccccc1)c1c[nH]c(C(=O)N2CCCC2)c1	/	1%	/	/	/	/
Cc1ccc(NC(=O)CSc2nc(NS(=O)(=O)c3ccccc3)cc(=O)[nH]2)cc1	?	/	22µM*	22µM*	?	22µM*
Cc1cc2oc3ccc(NCCCN4CCOCC4)cc3c(=O)c2cc1C	4%	?	-1%	-6%	-1	/
CCc1ccc(NC(=O)CSc2nc(-c3ccccc3)c(C#N)c(=O)[nH]2)cc1	-10%	?	-2%	?	/	-11%
CC(C)c1ccc(O)c(NC(=S)NC(=O)c2ccc3c(c2)OCO3)c1	11%	13µM*	-9%	-11%	2	-5%
N#Cc1ccc2c(c1)C[C@]1(c3ccsc3)Oc3c(c(=O)oc4ccccc34)C2O1	/	/	/	/	/	2.8µM*
c1csc(-c2nn3c(Cn4cnc5ccccc54)nnc3s2)c1	43%	?	-1%[60.1 µM]	-5%	/	?
Cc1nnc(Sc2cc(NCCO)c([N+](=O)[O-])c3nonc23)s1	?	?	-21%	?	-18	27%
CCc1ccc([S+](=O)([O-])c2nnn3c2nc(NCc2ccncc2)c2ccccc23)cc1	/	-1%[6.33 µM]	/	/	/	/
CCCCNC(=O)Nc1nnc(-c2ccc(OCC)cc2)o1	97%	23%	1%	5%	2	6%
CCOc1cc(C(c2c(C)[nH][nH]c2=O)c2c(C)[nH][nH]c2=O)cc(Cl)c1O	25µM*	-16%	-2%	10%	-15	52%
O=C(CSc1nnc(SCc2cccc3ccccc23)s1)Nc1ccc(C(=O)O)cc1	-2%	5%	-7%	7%	-93*	-6%
COc1cc2c(cc1OC)C(=O)C(c1ccc3c(c1)OCO3)CC2 (configuration not stated)	/	?	/	-5%	0	/
Cc1cc2c(c(=O)o1)C1(C(=O)N(CC(=O)O)c3ccccc31)C(C#N)=C(N)O2 (configuration not stated)	?	?	?	20µM*	-25	?
CC(C)c1nc2sc3c(SCC(=O)NCc4ccco4)ncnc3c2c2c1CCC2	?	11%	79µM*	6.3µM*	?	22µM*
Cc1ccccc1C(=O)Nc1sc2c(c1C(=O)N1CCN(Cc3ccccc3)CC1)CCC2	/	-43%	/	/	/	/
COC(=O)C1CCN(CC(=O)Nc2sc3c(c2C#N)CCC3)CC1	-35%	0%	-1%	?	-13	40µM*
O=C(NC(=S)NCc1ccncc1)c1ccccc1	-2%	-7%	-5%	1%	-1	33%
O=C1Nc2ccccc2N=C(c2ccccc2)C1Br (configuration not stated)	36%	40µM*	-14%	-9%	-2	34%
C[C@@H](NC(=O)/C(C#N)=C/c1ccc(O)c(O)c1)c1ccccc1	?	?	?	14µM*!	-2	10%[57.1 µM]
O=C(C1=C(O)C(=O)N(CCN2CCOCC2)C1c1cccc(O)c1)c1cc2ccccc2o1 (configuration not stated)	13%	-27%	-15%	?	-2	3%
COc1ccc(-n2c(O)c(/C=N/NS(=O)(=O)c3ccc(C)cc3)c3ccccc3c2=O)cc1OC	40µM*	?	-18%	-16%	-14	?
